This is part of a sample that, as a whole, favours compounds with a hit. Of some 83,000 tested, about 20% had one in any assay.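 Assay: single dose, 48 h. Readout: percent growth (0 = no net growth; negative = cell death). Active: <10.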 Active and inactive are the calls of the source.
Columns and labels:
Assay in all cases: NCI-60 one-dose screen, 48 h (100 = growth as untreated, 0 = no growth, -100 = all killed)
T-47D breast = conditions: 10 µM
BT-549 breast = conditions: 10 µM
MDA-MB-435 melanoma = conditions: 10 µM
SW-620 colon = conditions: 10 µM
MCF7 breast = conditions: 10 µM unless noted
HCT-116 colon = conditions: 10 µM
HCC-2998 colon = conditions: 10 µM
KM12 colon = conditions: 10 µM

Measured: growth

COS(=O)(=O)c1ccc(Br)cc1
inactive: T-47D breast 93.9% | BT-549 breast 113% | MDA-MB-435 melanoma 110% | SW-620 colon 97.5% | MCF7 breast 97.3% | HCT-116 colon 93.9% | HCC-2998 colon 99.8% | KM12 colon 91.7%

COC(=O)c1cccnc1
inactive: T-47D breast 118% | BT-549 breast 85.5% | MDA-MB-435 melanoma 105% | SW-620 colon 97.4% | MCF7 breast 96.4% | HCT-116 colon 97.8% | HCC-2998 colon 104% | KM12 colon 112%

CCCNC(=O)c1ccc(S(N)(=O)=O)cc1
inactive: T-47D breast 96% | BT-549 breast 120% | MDA-MB-435 melanoma 117% | SW-620 colon 94.5% | MCF7 breast 95% | HCT-116 colon 96.4% | HCC-2998 colon 100% | KM12 colon 106%

COCCCC/C(=N\OCCN)c1ccc(C(F)(F)F)cc1
inactive: T-47D breast 86.4% | BT-549 breast 107% | MDA-MB-435 melanoma 99.4% | SW-620 colon 97.1% | MCF7 breast 108% | HCT-116 colon 101% | HCC-2998 colon 116% | KM12 colon 107%

O=C1C=C(Nc2ccc([N+](=O)[O-])cc2)c2ccccc2C1=O
inactive: T-47D breast 20% | SW-620 colon 40.4% | MCF7 breast 26.5% | HCT-116 colon 18% | HCC-2998 colon 72.4% | KM12 colon 32.4%
active: BT-549 breast -1.53% | MDA-MB-435 melanoma -88.2%

S=c1sc2ccccc2n1CN1CCCCC1
inactive: T-47D breast 100% | BT-549 breast 90.3% | MDA-MB-435 melanoma 104% | SW-620 colon 90% | MCF7 breast 115% | HCT-116 colon 102% | HCC-2998 colon 116% | KM12 colon 98.4%

CCO/C=C1\SC(=S)N(c2cccc(C)c2)C1=O
inactive: T-47D breast 93.2% | BT-549 breast 114% | MDA-MB-435 melanoma 103% | SW-620 colon 103% | MCF7 breast 90.5% | HCT-116 colon 109% | HCC-2998 colon 106% | KM12 colon 103%

O=c1[nH][nH]c(=O)c2cc([N+](=O)[O-])ccc12
inactive: T-47D breast 96.1% | BT-549 breast 106% | MDA-MB-435 melanoma 109% | SW-620 colon 101% | MCF7 breast 99.8% | HCT-116 colon 101% | HCC-2998 colon 99.6% | KM12 colon 106%

COc1cc(CN)ccc1O
inactive: T-47D breast 94.5% | BT-549 breast 95% | MDA-MB-435 melanoma 99.5% | SW-620 colon 103% | MCF7 breast 83.7% | HCT-116 colon 103% | HCC-2998 colon 86.3% | KM12 colon 104%

CCCCCCCO
inactive: T-47D breast 104% | BT-549 breast 103% | MDA-MB-435 melanoma 114% | SW-620 colon 95% | MCF7 breast 88.8% | HCT-116 colon 102% | HCC-2998 colon 107% | KM12 colon 112%

CCOC(=O)Nc1cc2c(c(N)n1)N=C(c1ccccc1)CO2
active: MDA-MB-435 melanoma 4.31% | HCT-116 colon 6.32% | KM12 colon 5.46%
inactive: T-47D breast 72.3% | BT-549 breast 49.7% | SW-620 colon 26.2% | MCF7 breast 20.4% | HCC-2998 colon 23.5%

C#Cc1cccc(NC(=O)c2ccc(Cl)cc2Cl)c1
inactive: T-47D breast 95.2% | BT-549 breast 111% | MDA-MB-435 melanoma 103% | SW-620 colon 91.9% | MCF7 breast 90.3% | HCT-116 colon 93.2% | HCC-2998 colon 113% | KM12 colon 115%

Nc1ccc(N=Nc2ccc(O)cc2)c(N)n1
inactive: T-47D breast 82.8% | BT-549 breast 57.2% | MDA-MB-435 melanoma 69.3% | SW-620 colon 104% | MCF7 breast 93.4% | HCT-116 colon 86.3% | HCC-2998 colon 81.5% | KM12 colon 43.2%

Cc1cc2nc(CO)[nH]c2cc1C
inactive: T-47D breast 124% | BT-549 breast 105% | MDA-MB-435 melanoma 109% | SW-620 colon 103% | MCF7 breast 120% | HCT-116 colon 108% | HCC-2998 colon 109% | KM12 colon 103%

O=c1cc(-c2ccccc2)[nH]c(=S)[nH]1
inactive: T-47D breast 107% | BT-549 breast 97.5% | MDA-MB-435 melanoma 104% | SW-620 colon 104% | MCF7 breast 95.3% | HCT-116 colon 101% | HCC-2998 colon 104% | KM12 colon 96.7%

O=C1C=C(O)C(=O)C=C1O
inactive: T-47D breast 93.9% | BT-549 breast 103% | MDA-MB-435 melanoma 109% | SW-620 colon 104% | MCF7 breast 96.5% | HCT-116 colon 105% | HCC-2998 colon 111% | KM12 colon 107%

CC(=O)OCCC(C)CCC=C(C)C (centres undefined)
inactive: T-47D breast 98.8% | BT-549 breast 102% | MDA-MB-435 melanoma 102% | SW-620 colon 95.4% | MCF7 breast 101% | HCT-116 colon 100% | HCC-2998 colon 102% | KM12 colon 102%

O=C(Nc1ccccc1C(=O)NCC1CC1)c1cccs1
inactive: T-47D breast 106% | BT-549 breast 99.9% | MDA-MB-435 melanoma 105% | SW-620 colon 109% | MCF7 breast 106% | HCT-116 colon 93.7% | HCC-2998 colon 103% | KM12 colon 107%

N#Cc1ccc(OC(=O)Nc2ccc(Cl)c(Cl)c2)cc1
inactive: T-47D breast 27.9% | BT-549 breast 93.3% | MDA-MB-435 melanoma 99.3% | SW-620 colon 96.2% | MCF7 breast 44.5% | HCT-116 colon 50% | HCC-2998 colon 87.1% | KM12 colon 42.9%

CO[C@H]1C[C@@H]2CC[C@@H](C)[C@@](O)(O2)C(=O)C(=O)N2CCCC[C@H]2C(=O)O[C@H]([C@H](C)C[C@@H]2CC[C@@H](O)[C@H](OC)C2)CC(=O)[C@H](C)C=C(C)[C@@H](O)[C@@H](OC)C(=O)[C@H](C)C[C@H](C)/C=C/C=C/C=C1C
inactive: T-47D breast 19.4% | BT-549 breast 15.6% | MDA-MB-435 melanoma 49% | SW-620 colon 58% | MCF7 breast 23.8% | HCT-116 colon 31.1% | HCC-2998 colon 146% | KM12 colon 60.9%

NCCC(=O)c1ccc(Cl)cc1
inactive: T-47D breast 91.4% | BT-549 breast 109% | MDA-MB-435 melanoma 110% | SW-620 colon 102% | MCF7 breast 110% | HCT-116 colon 102% | HCC-2998 colon 97.6% | KM12 colon 98.1%

CCOC(=O)CCCS(C)(=O)=O
inactive: T-47D breast 102% | BT-549 breast 100% | MDA-MB-435 melanoma 119% | SW-620 colon 105% | MCF7 breast 92.6% | HCT-116 colon 110% | HCC-2998 colon 91% | KM12 colon 108%

CCCCC1(CC)COC(CCC)OC1 (centres undefined)
inactive: T-47D breast 104% | BT-549 breast 106% | MDA-MB-435 melanoma 118% | SW-620 colon 110% | MCF7 breast 96.6% | HCT-116 colon 98.8% | HCC-2998 colon 98.1% | KM12 colon 104%

Nc1ccccc1C(=O)Nc1ccc(Cl)cc1Cl
inactive: T-47D breast 88% | BT-549 breast 99.2% | MDA-MB-435 melanoma 107% | SW-620 colon 85.9% | MCF7 breast 65.5% | HCT-116 colon 59.9% | HCC-2998 colon 103% | KM12 colon 91%

S=C(Nc1ccccc1)N1CCCCC1
inactive: T-47D breast 89.3% | BT-549 breast 112% | MDA-MB-435 melanoma 110% | SW-620 colon 106% | MCF7 breast 93.2% | HCT-116 colon 92.3% | HCC-2998 colon 101% | KM12 colon 105%

CC1=NN(c2ccccc2)C(=O)/C1=C\N1CC(=O)NC1=S
inactive: T-47D breast 97.1% | BT-549 breast 107% | MDA-MB-435 melanoma 105% | SW-620 colon 106% | MCF7 breast 103% | HCT-116 colon 106% | HCC-2998 colon 108% | KM12 colon 103%

CCOc1ccccc1/C=N/Nc1nc2ccccc2o1
active: MCF7 breast 7.97%
inactive: T-47D breast 23.4% | BT-549 breast 98.3% | MDA-MB-435 melanoma 113% | SW-620 colon 102% | HCT-116 colon 102% | HCC-2998 colon 62.2% | KM12 colon 86.4%

COC(=O)/C=C/C(=O)NC(N)=O
inactive: T-47D breast 95.3% | BT-549 breast 99.4% | MDA-MB-435 melanoma 99% | SW-620 colon 103% | MCF7 breast 94.8% | HCT-116 colon 103% | HCC-2998 colon 122% | KM12 colon 102%

CC(=O)NCc1cc(C)c(C)cc1C
inactive: T-47D breast 89% | BT-549 breast 100% | MDA-MB-435 melanoma 114% | SW-620 colon 107% | MCF7 breast 97.4% | HCT-116 colon 101% | HCC-2998 colon 115% | KM12 colon 95.7%

Clc1ccc(-c2nnc(-c3cccc4ccccc34)o2)cc1
inactive: T-47D breast 53.4% | BT-549 breast 104% | MDA-MB-435 melanoma 96% | SW-620 colon 93% | MCF7 breast 32.2% | HCT-116 colon 93.9% | HCC-2998 colon 104% | KM12 colon 102%

CC(=O)Nc1c(C)cc(C)cc1C
inactive: T-47D breast 98.2% | BT-549 breast 105% | MDA-MB-435 melanoma 102% | SW-620 colon 106% | MCF7 breast 96.5% | HCT-116 colon 102% | HCC-2998 colon 104% | KM12 colon 103%

CC1(C(N)=O)CCC(C(=O)O)C1(C)C (centres undefined)
inactive: T-47D breast 91.3% | BT-549 breast 99.7% | MDA-MB-435 melanoma 97.4% | SW-620 colon 111% | MCF7 breast 88.4% | HCT-116 colon 99.7% | HCC-2998 colon 99.4% | KM12 colon 111%

Oc1ccccc1O
inactive: T-47D breast 95.2% | BT-549 breast 96% | MDA-MB-435 melanoma 110% | SW-620 colon 94.7% | MCF7 breast 82.5% | HCT-116 colon 87.6% | KM12 colon 86.5%

CC(=O)OC(OC(C)=O)C1CCCO1 (centres undefined)
inactive: T-47D breast 101% | BT-549 breast 95.8% | MDA-MB-435 melanoma 108% | SW-620 colon 107% | MCF7 breast 92.1% | HCT-116 colon 91.3% | KM12 colon 101%

O=[N+]([O-])c1ccccc1N=Nc1ccc(O)cc1O
inactive: T-47D breast 104% | BT-549 breast 101% | MDA-MB-435 melanoma 120% | SW-620 colon 116% | MCF7 breast 94.7% | HCT-116 colon 100% | KM12 colon 110%

CCC(C#N)(CC)c1ccccc1
inactive: T-47D breast 95.3% | BT-549 breast 100% | MDA-MB-435 melanoma 104% | SW-620 colon 104% | MCF7 breast 95.4% | HCT-116 colon 105% | KM12 colon 106%

Source: PubChem BioAssay (NCI)
